Assay outcomes deposited in PubChem BioAssay by several laboratories.
Sampled rows, rich in hits. Any-hit rate of the full collection: about 2.2%.
Efflux pump mplx: inhibitors of Candida efflux pumps in yeast, primary screen, S. cerevisiae, Nile Red, multiplex | S. cerevisiae Candida pump triplex | inhibition, % at 10 µM | actives 0.44% (n = 330,000) | AID 485275, 2010;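 active = plate passing quality check with inhibition over a set limit, or well fluorescence over plate mean plus 4 SD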;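 note: Nile Red retained in pooled yeast measured as flow cytometry median fluorescence; 0% = buffer negative control and 100% = Enniatin B positive control; higher means more Nile Red kept so more efflux inhibition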
HGIII-sPLA2 inh: human group III sPLA2 inhibitors, primary screen, biochemical, QFRET, BODIPY PC-A2 liposome substrate. QFRET BODIPY PC-A2 liposome hydrolysis, fluorescence. inhibition, % at 12.2 µM. actives 0.56% (n = 370,000). AID 743126, 2013;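 active = inhibition above mean plus 3 SD of compounds lying within the high and low control bounds, cut at about 19% in these data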;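 note: 0% = median of test compound wells and 100% = no enzyme DMSO wells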
Target sequence (Q9NZ20 whole entry, looked up): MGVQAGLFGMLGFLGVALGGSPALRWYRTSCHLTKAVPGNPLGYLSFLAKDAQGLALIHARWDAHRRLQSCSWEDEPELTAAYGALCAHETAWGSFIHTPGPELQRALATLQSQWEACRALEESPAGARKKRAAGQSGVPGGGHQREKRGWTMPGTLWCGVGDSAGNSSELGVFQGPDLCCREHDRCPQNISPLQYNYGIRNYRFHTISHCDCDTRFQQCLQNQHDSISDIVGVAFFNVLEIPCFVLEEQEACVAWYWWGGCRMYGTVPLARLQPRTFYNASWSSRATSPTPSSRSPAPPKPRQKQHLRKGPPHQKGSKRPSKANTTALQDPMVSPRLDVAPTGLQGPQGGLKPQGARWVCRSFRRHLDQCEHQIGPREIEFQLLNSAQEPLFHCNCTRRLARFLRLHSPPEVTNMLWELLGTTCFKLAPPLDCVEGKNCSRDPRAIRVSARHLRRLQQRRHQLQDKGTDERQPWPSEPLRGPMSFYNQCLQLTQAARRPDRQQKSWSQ
SUMO Mot1 rescue: yeast Mot1-301 growth rescue at high temperature, primary screen, SUMOylation pathway inhibitor project, S. cerevisiae, ATP luminescence, 38.5C | S. cerevisiae Mot1-301 growth rescue; percent above DMSO median, 100 means doubled | growth rescue, % at 18.8 µM | actives 1% (n = 320,000) | AID 2716, 2010;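 active = every valid replicate shows activation above 250% relative to neutral control wells; inactive = the rest, any valid replicate at or below 250%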;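 note: OY570 slx delta 5 strain wells were the positive control but not used for scaling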
SKN-1 inh: suppressors of acrylamide-induced Pgst-4::GFP reporter in worms, primary screen, SKN-1 inhibitor project, whole organism, uHTS, GFP/RFP fluorescence ratio, strain VP596; C. elegans VP596 Pgst-4::GFP/RFP ratio, 24 h; inhibition, % at 21.8 µM; actives 0.49% (n = 360,000); AID 624304, 2012;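 active = interference check ratio from 0.5 to 1.5 plus GFP to RFP signal ratio inhibition reaching or exceeding a fixed threshold, cut at about 30% in these data, passing the limit was not always enough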
* = called active by the depositor; x = no result shown; + = active, no number.

SMILES	Efflux pump mplx	HGIII-sPLA2 inh	SUMO Mot1 rescue	SKN-1 inh
Cc1ccc(N/N=C/c2cccnc2)cc1	0	-2	289*	-1
O=C(NCc1ccccn1)C(=O)NCc1ccccn1	0	5	295*	24
COc1ccc(C2CC(c3ccc4ccccc4c3OC(C)=O)=NN2C(C)=O)cc1 (centres undefined)	0	-5	-13	8
Cc1ccc(-n2c(SCc3ccc(Cl)c(Cl)c3)nnc2-c2ccc(C(C)(C)C)cc2)cc1	x	9	x	x
CC(Oc1ccc(Br)cc1)C(=O)O/N=C(\N)c1ccncc1 (centres undefined)	0	-3	1	54*
COc1ccc(-n2cc(-c3ccccc3)[nH]c2=S)c(OC)c1	0	19	-24	10
Cc1nn(-c2ccc(F)cc2)c2sc(C(=O)N3CCCCCC3)cc12	0	2	x	48*
C(/C=C\c1ccco1)=NN1CCN(Cc2cccc3ccccc23)CC1	x	10	x	x
CC(=O)N(c1ccc(Br)cc1)C1C=CS(=O)(=O)C1 (centres undefined)	0	-2	25	1
COc1ccc(-c2nc3n(c(=O)c2C#N)CCS3)cc1	0	14	-11	4
CCn1cc(Br)c(C(=O)Nc2nccs2)n1	0	-1	1	12
O=C(NN=Cc1ccc(N2CCOCC2)s1)c1ccc([N+](=O)[O-])cc1	0	7	-32	13
Cn1nnc(NC(=S)NC(=O)c2cccs2)n1	0	3	9	4
COC(=O)c1sccc1NC(=O)CNC(=O)c1ccccc1	0	4	-14	2
Cc1cc(C(=O)CN2C(=O)NC3(CCCc4ccccc43)C2=O)c(C)n1Cc1ccccc1 (centres undefined)	1	-8	5	36*
CCN1C[C@@H]2[C@@H]3C(=O)N(Cc4ccccc4)C(=O)[C@@H]3[C@](C)(C(=O)OC)N2C1=NC	0	x	x	4
COc1ccccc1N1CCN(CCCCN2C(=O)C3CCCN3C2=O)CC1 (centres undefined)	x	8	x	-4
CCc1cc2c(nc1CC)CCCN2S(=O)(=O)c1ccc(OC)cc1	x	-1	x	x
Cc1ccc(O)c(C2=NNC(O)(C(F)(F)F)C2)c1 (centres undefined)	0	-25	340*	-18
O=C(Nc1ccc(-c2noc(CCc3ccccc3)n2)cc1)c1ccco1	0	-26	-19	44*
COc1ccc(Nc2nc(-c3cccs3)cs2)cc1	0	2	3	x
CCOc1ccc(OCC(=O)c2c(O)c3ccccc3oc2=O)cc1	0	4	36	18
COC(=O)Nc1ccc(S(=O)(=O)N2CCC(C(=O)NC3CCCCC3)CC2)cc1	1	0	308*	-2
COc1ccc2oc(C(F)(F)C(F)F)cc(=O)c2c1	0	5	46	36*
O=C(NCCc1ccccc1)C1CCN(C(=O)c2ccc([N+](=O)[O-])cc2)CC1	0	-1	2	-1
SMILES	Efflux pump mplx	HGIII-sPLA2 inh	SUMO Mot1 rescue	SKN-1 inh
CC(C)C(=O)N1CCC2(CC1)Oc1ccc(Cl)cc1C(=O)C21CC(c2ccccc2)=NO1 (centres undefined)	0	-9	-30	15
COc1ccccc1NC(=O)NNC(=O)c1ccc2ccccc2c1	0	-3	10	-4
Cc1cccc(C(=O)N(Cc2cccs2)C2CCS(=O)(=O)C2)c1 (centres undefined)	0	-1	0	36*
COc1ccc(S[C@]2(C(=O)N(C)C)CC(=O)N(C(=O)CCc3ccccc3)[C@@H]2c2ccc(OC)cc2)cc1	x	0	x	x
Cn1cc([N+](=O)[O-])c(C(=O)Nc2ccc(-c3nc4ccccc4o3)cc2)n1	0	7	+	-1
CC(C)(C)c1ccc(S(=O)(=O)N2CCC(C(=O)N3CCN(C4CCCCC4)CC3)CC2)cc1	x	-6	x	x
Cc1ccccc1NC(=S)N=Nc1c(O)n(C)c2ccc(S(=O)(=O)N3CCOCC3)cc12	0	7	-7	11
O=C(COC(=O)c1ccccc1C(=O)c1ccccc1)NCc1ccc(F)cc1	0	-12	337*	-9
O=C(Cn1c(=O)c2sccc2n(Cc2cccc([N+](=O)[O-])c2)c1=O)NCCc1ccccc1	0	-8	884*	-2
COCCCNCCOCCSc1ccc(Cl)cc1	0	1	279*	1
CCCCC1OC2(C)OC(=N)C1(C#N)C(C#N)(C#N)C2c1ccccc1 (centres undefined)	0	-11	2	44*
COC(=O)C[C@H]1c2ccccc2S(=O)(=O)N1Cc1ccc(OC)cc1	0	3	13	8
O=C(c1ccc(-c2cccc(C(F)(F)F)c2)o1)N1CCOCC1	0	-7	397	45*
Cc1cc(C)c(C)c(OCCN2CC(C)OC(C)C2)c1 (centres undefined)	0	-3	17	25
CC(C)c1onc(C(=O)NCc2ccc(F)cc2)c1[N+](=O)[O-]	0	2	286*	4
N/C(=N\OC(=O)c1ccc(Br)o1)c1cccnc1	0	-4	32	42*
COC(=O)[C@]12C[C@H](CC(=O)N3CCSCC3)C(=O)N(Cc3ccco3)C1=C[C@H](C1CCCC1)O[C@@H]2C	x	-2	x	x
CSc1nc(N)nc(-c2cccs2)c1C#N	0	-5	-8	13
COC(=O)c1ccc(NC(=O)c2ccc(NC(=O)c3ccco3)cc2)cc1	11*	5	149	13
CC(=O)N/N=C/c1ccccc1OCCOc1cccc(C)c1	0	-1	49	16
COc1ccc(Nc2nnc(SCC(=O)/C=C3/N(C)c4ccccc4C3(C)C)s2)cc1	0	-2	60	37*
CCN(CC)S(=O)(=O)c1cccc(-c2nnc(SCC(=O)c3cc(C)n(C4CC4)c3C)o2)c1	0	-3	1	42*
CC(C)N1CCN(c2ccc(OC[C@H]3CO[C@](Cn4cncn4)(c4ccc(Cl)cc4Cl)O3)cc2)CC1	0	-2	269*	5
O=C(NN1C(=O)/C(=C/C=C/c2ccco2)SC1=S)c1ccncc1	1.1*	-13	-3	24
O=C1CCCC2=C1C(c1ccc(O)c(Br)c1)C1=C(CCCC1=O)N2c1ccccc1	0	-7	+	9
SMILES	Efflux pump mplx	HGIII-sPLA2 inh	SUMO Mot1 rescue	SKN-1 inh
CCCCc1c(-c2ccccc2OC)ncn1Cc1ccc(Br)cc1	x	-10	x	x
COc1ccc(OC)c(N=c2ssnc2Cl)c1	0	7	-52	4
COc1ccc(CC(=O)N2CCCC(C)C2)cc1 (centres undefined)	0	0	-10	37*
c1ccc(-c2ccc(OCCCNC3CCCC3)cc2)cc1	0	-1	28	55*
O=S1(=O)c2ccc(Br)cc2OC[C@H](Cc2ccccc2)N1Cc1cn(CCC2OCCCO2)nn1	x	7	x	x
O=C(Nc1nc(-c2ccc(Cl)s2)cs1)c1ccccc1	0	1	-2	49*
COc1ccccc1C1(CC(=O)N2CCOCC2)CCOC(C(C)C)C1 (centres undefined)	0	5	570*	11
Cc1cc(C)n2c(SCc3c(C)noc3C)nnc2n1	0	5	-7	33*
